This passage reports growth results from PubChem BioAssay (NCI).

Some test systems named below: HCT-15 colon; HT29 colon; SNB-75 CNS; SNB-19 CNS; U251 CNS; PC-3 prostate; SK-MEL-5 melanoma; UACC-62 melanoma; LOX IMVI melanoma; SK-MEL-28 melanoma; SK-MEL-2 melanoma; EKVX NSCLC; SN12C renal; UO-31 renal; TK-10 renal; ACHN renal; CAKI-1 renal; A498 renal; CCRF-CEM leukemia; MOLT-4 leukemia.
Common to all, as to assay: NCI-60 one-dose screen, 48 h (100 = growth as untreated, 0 = no growth, -100 = all killed)
Holding throughout (details): 10 µM

SMILES strings stand for the structures. This is part of a sample that, as a whole, favours compounds with a hit. Of some 83,000 tested, about 20% had one in any assay.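 Single-dose data. Exposure time 48 hours. Values below 10 considered active.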 Unmarked numbers belong to inactive results. Active and inactive are the calls of the source.

In the case of `O=C(CSc1nnc(-c2ccc3nc(-c4ccccc4)[nH]c3c2)o1)Nc1ccc(Cl)cc1`, the growth is 15.7% with HCT-15 colon; 17.4% with HT29 colon; 66.1% in the experiment with SNB-75 CNS; 63.9% with SNB-19 CNS; 48.9% in the experiment on U251 CNS; 43.3% in the experiment on PC-3 prostate. Moreover, the growth in the experiment on SK-MEL-5 melanoma is 15.3%; with UACC-62 melanoma, 34.3%; in the experiment with LOX IMVI melanoma, -2.86% (active); in the experiment with SK-MEL-28 melanoma, 41.8%; with SK-MEL-2 melanoma, 45%; in the experiment on EKVX NSCLC it was 48.6%. Further, the growth in the experiment with SN12C renal was 46.1%; in the experiment with UO-31 renal, 40.1%; in the experiment on TK-10 renal it was 55%; with ACHN renal, 29.5%; in the experiment on CAKI-1 renal it was 30.5%; with A498 renal, 101%. Further, the growth was 13.7% in the experiment with CCRF-CEM leukemia and 7.63% (active) in the experiment on MOLT-4 leukemia.
Turning to `CC(=O)Nc1ccc(-c2cn(-c3cccc(C(=O)Nc4ccc(F)c(C(F)(F)F)c4)c3)nn2)cn1`, the growth is 20.7% in the experiment with HCT-15 colon; 6.65% (active) in the experiment on HT29 colon; 119% in the experiment with SNB-75 CNS; 43.8% in the experiment on SNB-19 CNS; -47.8% (active) in the experiment with U251 CNS; 43.1% with PC-3 prostate. The growth with SK-MEL-5 melanoma is 86.1%; in the experiment with UACC-62 melanoma, 55.9%; in the experiment on LOX IMVI melanoma, 8.57% (active); in the experiment with SK-MEL-28 melanoma it was 60.3%; in the experiment on SK-MEL-2 melanoma, 88.9%; in the experiment with EKVX NSCLC it was 79.9%. Besides, the growth with SN12C renal is 13.4%; in the experiment with UO-31 renal, 123%; in the experiment on TK-10 renal, 109%; in the experiment on ACHN renal, 56.4%; in the experiment on CAKI-1 renal, 74.1%; in the experiment with A498 renal it was 114%. Moreover, the growth in the experiment with CCRF-CEM leukemia was 53.9%.
As to `CC(=O)Nc1nc(-c2ccc(N3CCN(C)CC3)c(NS(=O)(=O)c3ccc(C(F)(F)F)cc3)c2)cs1`, the growth was -67.7% (active) in the experiment with HCT-15 colon; -18.7% (active) with HT29 colon; 1.07% (active) in the experiment with SNB-75 CNS; 45.6% with SNB-19 CNS; 23.1% with U251 CNS; 30.3% in the experiment with PC-3 prostate. Also, the growth is 7.11% (active) in the experiment with SK-MEL-5 melanoma; 6.26% (active) in the experiment with UACC-62 melanoma; -85.4% (active) in the experiment on LOX IMVI melanoma; 5.39% (active) with SK-MEL-28 melanoma; 7.74% (active) with SK-MEL-2 melanoma; 72.2% with EKVX NSCLC. Also, the growth was 13.7% with SN12C renal; 24.9% in the experiment with UO-31 renal; 10.8% in the experiment with TK-10 renal; 5.92% (active) with ACHN renal; 13.5% in the experiment on CAKI-1 renal; 52.3% with A498 renal. Besides, the growth in the experiment on CCRF-CEM leukemia was -13.4% (active).
`CC(=O)c1ccc(NC(=O)NCn2c(=O)[nH]c3ccccc3c2=O)cc1`: the growth in the experiment with HCT-15 colon is 101%; in the experiment on HT29 colon, 105%; with SNB-75 CNS, 99.9%; with SNB-19 CNS it was 90.4%; in the experiment on U251 CNS, 86.7%; in the experiment on PC-3 prostate it was 86.9%. Also, the growth is 96.8% in the experiment with SK-MEL-5 melanoma; 81.1% in the experiment on UACC-62 melanoma; 92.8% with LOX IMVI melanoma; 103% in the experiment on SK-MEL-28 melanoma; 106% with SK-MEL-2 melanoma; 92.5% with EKVX NSCLC. Besides, the growth with SN12C renal is 94.2%; in the experiment with UO-31 renal it was 73.7%; with TK-10 renal, 105%; in the experiment with ACHN renal, 99.2%; in the experiment on CAKI-1 renal it was 91.2%; in the experiment with A498 renal, 98.1%. For the same molecule, the growth with CCRF-CEM leukemia was 91.6%.
For `COc1ccc2[nH]c(O)c(N=NC(=O)COc3ccc(NC(=O)Nc4ccc(Cl)cc4)cc3)c2c1`, the growth with HCT-15 colon is 99.5%; with HT29 colon it was 8.21% (active); with SNB-75 CNS, 42.8%; in the experiment with SNB-19 CNS, 3.67% (active); with U251 CNS, -87.2% (active); in the experiment with PC-3 prostate, 18%. For the same molecule, the growth was 32.2% in the experiment with SK-MEL-5 melanoma; -30.2% (active) in the experiment with UACC-62 melanoma; -59.7% (active) in the experiment with LOX IMVI melanoma; -72.3% (active) with SK-MEL-28 melanoma; -8.16% (active) in the experiment with SK-MEL-2 melanoma; 84.8% with EKVX NSCLC. The growth in the experiment on SN12C renal is 15.9%; in the experiment with UO-31 renal, 90.3%; with TK-10 renal it was 106%; in the experiment with ACHN renal, 100%; in the experiment on CAKI-1 renal, 99.7%; in the experiment with A498 renal, 135%. For the same molecule, the growth in the experiment on CCRF-CEM leukemia was 8.83% (active).
Regarding `CC1(C)CC[C@]2(C(=O)O)CC[C@]3(C)C(=CC[C@@H]4[C@@]5(C)C/C(=C/c6ccncc6)[C@H](O)C(C)(C)[C@@H]5CC[C@]43C)[C@@H]2C1`, the growth with HCT-15 colon was 15.7%; in the experiment with HT29 colon, 35.3%; in the experiment on SNB-75 CNS, 35.5%; in the experiment on SNB-19 CNS it was 41.8%; in the experiment on U251 CNS it was 28.9%; with PC-3 prostate, 28.2%. Also, the growth with SK-MEL-5 melanoma is -23.2% (active); with UACC-62 melanoma it was 52.6%; with LOX IMVI melanoma it was 28.7%; with SK-MEL-28 melanoma, 46.3%; in the experiment on SK-MEL-2 melanoma, 55.4%; in the experiment on EKVX NSCLC it was 30.1%. Besides, the growth was 55% in the experiment with SN12C renal; 32.9% in the experiment on UO-31 renal; 46.9% in the experiment on TK-10 renal; 25.7% with ACHN renal; 35.6% in the experiment with CAKI-1 renal; 65% in the experiment on A498 renal. For the same molecule, in the experiment with CCRF-CEM leukemia, the growth is 21%.
As for `CN1C(=O)/C(=C/c2ccc3ncsc3c2)NC1=NC12CC3CC(CC(O)(C3)C1)C2`, the growth was -7.12% (active) in the experiment with HCT-15 colon; 3.87% (active) with HT29 colon; 25.9% in the experiment on SNB-75 CNS; 16.3% with SNB-19 CNS; 16.4% in the experiment on U251 CNS; 16.8% with PC-3 prostate. Moreover, the growth with SK-MEL-5 melanoma was -90.7% (active); in the experiment on UACC-62 melanoma, -7.72% (active); with LOX IMVI melanoma, -52.8% (active); with SK-MEL-28 melanoma, -18.4% (active); in the experiment with SK-MEL-2 melanoma, -82.3% (active); in the experiment on EKVX NSCLC, 12.3%. In addition, the growth was 4.63% (active) in the experiment on SN12C renal; -0.057% (active) in the experiment with UO-31 renal; 39.2% with TK-10 renal; 0.736% (active) with ACHN renal; 8.2% (active) with CAKI-1 renal; -10.5% (active) in the experiment on A498 renal. In addition, the growth in the experiment with CCRF-CEM leukemia was 5.06% (active); with MOLT-4 leukemia, 4.59% (active).
Turning to `COc1ccccc1C(=O)NNC(=O)CSc1nc2c(c(=O)[nH]1)CCCC2`, the growth was 110% with HCT-15 colon; 113% in the experiment with HT29 colon; 99.3% in the experiment with SNB-75 CNS; 101% in the experiment with SNB-19 CNS; 104% in the experiment with U251 CNS; 83.4% with PC-3 prostate. Further, the growth was 99.3% in the experiment on SK-MEL-5 melanoma; 95.2% in the experiment on UACC-62 melanoma; 96.9% in the experiment with LOX IMVI melanoma; 110% in the experiment on SK-MEL-28 melanoma; 112% with SK-MEL-2 melanoma; 91.5% in the experiment on EKVX NSCLC. Moreover, the growth is 102% in the experiment with SN12C renal; 61.9% with UO-31 renal; 132% in the experiment on TK-10 renal; 98.8% in the experiment with ACHN renal; 84.5% in the experiment on CAKI-1 renal; 153% in the experiment with A498 renal. Also, the growth in the experiment with CCRF-CEM leukemia is 96.8%.
